# Measurements reported in PubChem BioAssay (NCATS).
# “And” between values parts separate entries of the source, which are not always exact repeats. Equal values may be shown once. Records with an inconclusive call do not appear. Where a call stands in place of a potency, no number is given. The source made the active and inactive calls. Unless noted, calls come from the whole dose curve; as a rule, active = well fitted curve in the direction sought with a large enough effect; inconclusive = small, poorly fitted or top-dose-only effect, or another doubt; inactive = no such curve, though single readings can be large; an effect the other way counts as inactive or inconclusive.
# Tests used:
# [1] = molecular target: alpha-glucosidase (Oryza sativa, rice) (UniProt Q653V4); assay: Counterscreen for Glucocerebrosidase Inhibitors: qHTS Assay for Rice alpha-Glucosidase at pH 5.0 (AID 997)
# Outline: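 Endpoint fluorogenic assay at pH 5.0: compounds (0.7 nM to 77 uM) titrated against 4 nM rice enzyme and 400 uM 4-MU-alpha-glucoside for 20 min at room temperature; NaOH/glycine stop, read ex 365/em 440 nm, Hill-fitted AC50.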
# [2] = Cell Viability - LYMP2-016 (AID 984);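 note: cells exposed to compound for 24 hours at 37 °C; nearly all actives have a fitted effect of over 55% in size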
# Outline: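 Human lymphoblastoid cells (LYMP2-016), 2500/well in complete medium, preincubated 5 hr at 37 C, then compound-treated 24 hr at 37 C. Intracellular ATP read by CellTiter-Glo luminescence after 30 min at room temperature; AC50 from Hill-equation concentration-response fits.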
# [3] = Cell Viability - LYMP2-018 (AID 985); note: nearly all actives have a fitted effect of over 50% in size
# Outline: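 2500 cells/well; 5 hr 37 C; cmpd 24 hr 37 C, complete medium; CellTiter-Glo 30 min RT; luminescence. Tetraoctylammonium bromide positive control. AC50 via Hill fit.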
# [4] = Cell Viability - LYMP2-020 (AID 986);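 note: cells exposed to compound for 24 h at 37 °C; nearly all actives have a fitted effect of over 55% in size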
# Outline: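 qHTS, 2500 cells/well; 5 hr then 24 hr compound exposure, 37 C; CellTiter-Glo luminescence after 30 min RT; ATP decrease taken as cytotoxicity; AC50 via Hill equation; tetraoctylammonium bromide positive control.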
# [5] = Cell Viability - LYMP2-022 (AID 987); note: nearly all actives have a fitted effect of over 55% in size
# Outline: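 Luminescent ATP read-out (CellTiter-Glo, 30 min, RT) after 24 hr, 37 C compound exposure of 2500 human lymphoblastoid cells/well in complete medium. Cytotoxicity taken as concentration-dependent ATP loss; AC50 from standard Hill equation.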
# [6] = Cell Viability - LYMP2-026 (AID 989);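 note: cells exposed to compound for 24 h at 37 °C; nearly all actives have a fitted effect of over 50% in size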
# Outline: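 qHTS cytotoxicity: 2500 cells/well, 5 hr 37 C, compound 24 hr 37 C, CellTiter-Glo 30 min RT, luminescence. Tetraoctylammonium bromide positive control. AC50 via standard Hill fit.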
# [7] = Cell Viability - LYMP1-002 - Assay at 40 hr (AID 994); note: nearly all actives have a fitted effect of over 60% in size
# Outline: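 qHTS cytotoxicity; 2500 cells/well, 5 hr 37 C settle, compound 40 hr 37 C. CellTiter-Glo, 30 min RT, luminescence (ATP). Concentration-response, Hill fit → AC50. Pos. ctrl tetraoctylammonium bromide.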
# [8] = molecular target: Alpha-galactosidase A (Homo sapiens) (UniProt P06280); assay: Counterscreen for Glucocerebrosidase Inhibitors: qHTS Assay for Human alpha-Galactosidase at pH 4.5 (AID 992)
# Alpha-galactosidase A (Homo sapiens), sequence (P06280 whole entry, looked up): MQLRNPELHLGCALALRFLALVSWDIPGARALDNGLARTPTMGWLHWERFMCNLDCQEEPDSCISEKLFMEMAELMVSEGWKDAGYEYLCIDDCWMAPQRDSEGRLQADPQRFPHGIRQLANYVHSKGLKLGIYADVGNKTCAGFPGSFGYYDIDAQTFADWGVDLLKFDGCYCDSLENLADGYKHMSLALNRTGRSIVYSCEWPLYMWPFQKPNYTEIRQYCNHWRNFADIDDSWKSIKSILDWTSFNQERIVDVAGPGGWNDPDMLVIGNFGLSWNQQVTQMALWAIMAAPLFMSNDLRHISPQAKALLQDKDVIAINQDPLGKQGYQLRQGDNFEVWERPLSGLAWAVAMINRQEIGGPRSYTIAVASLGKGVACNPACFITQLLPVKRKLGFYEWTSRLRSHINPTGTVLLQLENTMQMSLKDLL
# Outline: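 Fluorogenic 1536-well qHTS at pH 4.5 (citrate, Tween-20): 2 nM enzyme, 80 uM 4-MU-alpha-galactoside, 20 min room temperature, NaOH/glycine stop. Titration 0.7 nM to 77 uM, data normalized to no-enzyme and full-activity controls, Hill-fitted AC50.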
# [9] = qHTS Assay for Lipid Storage Modulators (AID 1519; calls by dose curve); conditions: Drosophila S3 cells, BODIPY lipid droplet/cell ratio, laser cytometry, cells loaded with oleic acid
# Outline: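 Cells seeded at 5,000 per well were treated with compounds over a concentration series and loaded with oleic acid (400 uM, as added). Lipid droplet fluorescence (488 nm excitation, 500-530 nm channel) was read by laser-scanning cytometry and normalized to 20 uM Triacsin C.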
# [10] = measured here: cell count channel max response
# [11] = measured here: lipid channel max response
compound,measurement,setting,value
Cc1cc(C(C)(C)C)cc(C)c1CC1=NCCN1,outcome,[1],inactive
Cc1cn([C@H]2C[C@H](N=[N+]=[N-])[C@@H](CO)O2)c(=O)[nH]c1=O,outcome,[2],inactive
same,outcome,[3],inactive
same,outcome,[4],inactive
same,outcome,[5],inactive
same,outcome,[6],inactive
same,Potency,[7],inactive
CC[N+](CC)(CC)CCOc1cccc(OCC[N+](CC)(CC)CC)c1OCC[N+](CC)(CC)CC,outcome,[8],inactive
same,outcome,[1],inactive
C[C@](N)(Cc1ccc(O)c(O)c1)C(=O)O,outcome,[1],inactive
same,"activity change, negative = inhibition",[9]; at 57.5 µM (top of the series),1.88% (inactive)
same,max response,[9]; [10],48.1%
same,max response,[9]; [11],42%
O=C(Nc1ccc([N+](=O)[O-])cc1Cl)c1cc(Cl)ccc1O,outcome,[1],inactive
CN(Cc1cnc2nc(N)nc(N)c2n1)c1ccc(C(=O)N[C@@H](CCC(=O)O)C(=O)O)cc1,outcome,[1],inactive
same,"activity change, negative = inhibition",[9]; at 57.5 µM (top of the series),0.2% (inactive)
same,max response,[9]; [10],-11.7%
same,max response,[9]; [11],-9.12%
CCCCc1oc2ccccc2c1C(=O)c1cc(I)c(OCCN(CC)CC)c(I)c1,outcome,[1],inactive
COc1nc(C)nc(Cl)c1NC1=NCCN1,outcome,[8],inactive
same,outcome,[1],inactive
Cn1c(=O)c2[nH]cnc2n(C)c1=O,outcome,[2],inactive
same,outcome,[3],inactive
same,outcome,[4],inactive
same,outcome,[5],inactive
same,outcome,[6],inactive
same,outcome,[8],inactive
same,Potency,[7],inactive
same,outcome,[1],inactive
OCCN(CCO)c1nc(N2CCCCC2)c2nc(N(CCO)CCO)nc(N3CCCCC3)c2n1,outcome,[1],inactive
same,"activity change, negative = inhibition",[9]; at 25.7 µM (top of the series),-0.0376% (inactive)
same,max response,[9]; [10],-18.6%
same,max response,[9]; [11],-17.7%
Cn1ccc2cc3c(cc21)CCN3C(=O)Nc1cccnc1,outcome,[1],inactive
O=c1c(O)c(-c2ccc(O)c(O)c2)oc2cc(O)cc(O)c12,outcome,[1],inactive
CCC1(c2ccccc2)C(=O)NCNC1=O,outcome,[2],inactive
same,outcome,[3],inactive
same,outcome,[4],inactive
same,outcome,[5],inactive
same,outcome,[6],inactive
same,Potency,[7],inactive
same,outcome,[1],inactive
COc1ccc2[nH]cc(CCNC(C)=O)c2c1,outcome,[2],inactive
same,outcome,[3],inactive
same,outcome,[4],inactive
same,outcome,[5],inactive
same,outcome,[6],inactive
same,outcome,[8],inactive
same,Potency,[7],inactive
same,outcome,[1],inactive
same,"activity change, negative = inhibition",[9]; at 25.7 µM (top of the series),1.02% (inactive)
same,"activity change, negative = inhibition",[9]; at 57.5 µM (top of the series),11.3% (inactive) and -5.62% (inactive) and 7.48% (inactive)
NC(=O)OCC(COC(N)=O)c1ccccc1,outcome,[1],inactive
same,"activity change, negative = inhibition",[9]; at 57.5 µM (top of the series),-4.42% (inactive)
same,max response,[9]; [10],-0.783%
same,max response,[9]; [11],-3.41%
CC(C)Cc1ccc(C(C)C(=O)O)cc1 (stereo not given),outcome,[8],inactive
same,outcome,[1],inactive
NC(=O)NO,outcome,[8],inactive
same,outcome,[1],inactive
